# The list is not random: actives were taken first. Their share in the collection is about 11%.
# PNC inhibitor = blocks assembly of the perinucleolar compartment; PC3M PTB-GFP, PNC prevalence imaging, 16 h; stronger effect = lower value; activity change (PNC), negative = inhibition, % at 10 µM; 140,000 tested, 3.1% active;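 active = readout at or below -70, meaning at least 70% loss of cells showing the perinucleolar compartment, a nuclear body marking cancer cells; inconclusive = readout between -30 and a set limit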
#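 PC3M cells stably expressing PTB-GFP, 750–1000 cells/well, treated 16 h at 37 °C with compound (23 nl of library stock), in duplicate. After paraformaldehyde fixation and Hoechst stain, imaged at 20x; PNC prevalence scored by image analysis.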
# ALDH1A1 inh = ALDH1A1 (human) enzyme inhibition. Purified ALDH1A1, NADH fluorescence, propionaldehyde substrate. AID 1030. 220,000 tested, 7.3% active. Potency, µM (series often up to 75.3 µM), actives largely listed as inhibitors. P00352; active = well fitted inhibition curve with a large enough effect, not every such curve was filed as active; inconclusive = small, poorly fitted or top-dose-only effect, or another doubt; inactive = no such curve, though single readings can be large or run the other way
# Target sequence (P00352 whole entry, looked up): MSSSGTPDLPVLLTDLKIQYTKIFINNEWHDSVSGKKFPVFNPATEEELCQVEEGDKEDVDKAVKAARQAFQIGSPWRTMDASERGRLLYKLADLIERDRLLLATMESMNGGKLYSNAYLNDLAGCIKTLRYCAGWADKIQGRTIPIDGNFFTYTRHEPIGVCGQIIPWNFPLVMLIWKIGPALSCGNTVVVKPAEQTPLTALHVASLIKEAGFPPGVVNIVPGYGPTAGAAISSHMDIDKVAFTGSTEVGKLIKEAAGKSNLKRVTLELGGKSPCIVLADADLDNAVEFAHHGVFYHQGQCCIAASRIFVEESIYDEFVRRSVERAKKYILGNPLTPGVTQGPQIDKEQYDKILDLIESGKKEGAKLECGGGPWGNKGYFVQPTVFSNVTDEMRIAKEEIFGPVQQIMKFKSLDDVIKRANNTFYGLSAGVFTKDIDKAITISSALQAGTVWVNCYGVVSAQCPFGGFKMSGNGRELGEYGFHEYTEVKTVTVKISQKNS
# IMPase inh = IMPase inhibition in cells | P97697 | CHO-M1 cells, IP1 accumulation, HTRF TR-FRET ratio | inhibition (IP1 accumulation), % at 46.1 µM | 120,000 tested, under 10 active; active = well fitted curve in the direction sought with a large enough effect in the signal ratio, not every such curve was filed as active; inconclusive = small, poorly fitted or top-dose-only effect, or a change in a side signal; inactive = no such curve, though single readings can be large or run the other way; the % refers to the signal ratio;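 also: cells stimulated with carbachol in lithium chloride buffer; higher means more IMPase inhibition seen as more IP1 and lower FRET ratio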
#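 In this qHTS, compounds (final up to 46 uM) act on CHO-M1 cells that are then activated through the M1 receptor with carbachol, in pH 7.4 buffer containing 50 mM LiCl, for 30 min. IP1 accumulation is quantified by the IP-One immunoassay.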
# HPGD inh = inhibitors of human 15-hydroxyprostaglandin dehydrogenase (HPGD) | purified HPGD, NADH fluorescence kinetic, PGE2 substrate | Potency, µM, most hits filed as inhibitors | 150,000 tested, 4.3% active; active = well fitted inhibition curve with a large enough effect, not every such curve was filed as active; inconclusive = small, poorly fitted or top-dose-only effect, or another doubt; inactive = no such curve, though single readings can be large or run the other way
#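 20 nM HPGD preincubated 15 min at room temperature with compound in 50 mM Tris-HCl pH 8, 0.01% Tween 20. Started with 1 mM NAD+ and 30 uM prostaglandin E2; NADH fluorescence (360/450 nm) read 5 times over 30-s intervals, last minus first.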
# NPSR antagonist = blocks cAMP signaling of the human neuropeptide S receptor. Q6W5P4. CHO-NPSR cells, cAMP TR-FRET, antagonist mode. Potency, µM (doses to about 38.3 µM), actives largely listed as inhibitors. 220,000 tested, 1% active; also: nearly all actives have a fitted effect of over 50% in size
# IMPase Li cell = IMPase inhibition in cells with lithium potentiation. CHO-M1 cells, IP1 TR-FRET (IP-One), carbachol + lithium. Potency, µM (doses to about 59.4 µM), hits mostly inhibitors. 210,000 tested, 0.35% active;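 also: IP1 builds up when IMPase is blocked and the TR-FRET signal falls; nearly all actives have a fitted effect of over 50% in size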
#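 Lithium-sensitised IP1 accumulation assay; M1-expressing CHO cells treated 30 min at 37C with compound. Competitive antibody detection by time-resolved FRET followed a 10 min room-temperature lysis step.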
# Numbers stand for hits; . = inactive; ? = inconclusive; / = no result shown; [ ] = dose if it differs, or a comment. Unless noted, calls follow the shape of the dose curve; as a rule, active = well fitted curve in the direction sought with a large enough effect; inconclusive = small, poorly fitted or top-dose-only effect, or another doubt; inactive = no such curve, though single readings can be large; an effect the other way counts as inactive or inconclusive.
SMILES,PNC inhibitor,ALDH1A1 inh,IMPase inh,HPGD inh,NPSR antagonist,IMPase Li cell
O=S(=O)(c1cc(Cl)ccc1Cl)N1CCN(Cc2ccc3c(c2)OCO3)CC1,?,.,.,.,.,.
S=C(Nc1cccc(Cl)c1)N1CCN(Cc2ccccc2)CC1,-80,.,/,.,.,.
O=C(CSc1nnc(-c2ccc(F)cc2)o1)c1ccc2c(c1)OCCO2,.,.,.,.,.,.
Cc1ccc2c(c1Br)/C(=N/N1C(=O)c3ccccc3C1=O)C(=O)N2,.,0.75µM,.,.,.,.
CSc1ccccc1NC(=O)CN(C)Cc1cccc(Cl)c1,/,?,/,/,.,.
CCCCC/C=C\C\C=C/C=C/C=C/[C@@H](O)[C@@H](O)CCCC(=O)O,/,.,/,.,/,.
CCOc1cc(NC(=O)C2CCCO2)c(OCC)cc1NC(C)=O (configuration not stated),-94,?,.,.,.,.
CN(c1ccccc1C(=O)Nc1ccc(S(=O)(=O)N2CCCCC2)cc1)S(C)(=O)=O,.,.,.,.,?,.
O=C(NC1CC2CCC1C2)c1ccc(CN2CCOCC2)cc1 (configuration not stated),?,?,.,.,.,.
COc1ccc2[nH]cc(C(=O)CN3CCCCC3)c2c1,.,.,?,.,.,.
CCCc1nnc(NC(=O)Nc2ccccc2Cl)s1,/,/,.,/,/,/
Cc1cccc(/C(N)=N/OC(=O)C23CC4CC(CC(C4)C2)C3)c1,-113.8,.,/,.,.,.
O=C(NCCN1CCOCC1)c1ccc2c(c1)N(Cc1ccccc1F)C(=O)CS2,.,.,.,.,.,.
COCCN(CCOC)S(=O)(=O)c1ccc(C(=O)Nc2nc(-c3ccccc3)c(C(=O)c3ccccc3)s2)cc1,.,?,/,.,.,.
COc1ccc(Nc2c([N+](=O)[O-])ccc3c2=NC2(CCCCC2)N=3)cc1,/,7.08µM,/,/,10µM,.
O=C(C1CCN(S(=O)(=O)c2ccc(-n3cnnn3)cc2)CC1)N1CCN(c2ccccc2)CC1,?,28.2µM,.,.,.,.
CN(C)C(CNC(C(=O)Nc1ccc([N+](=O)[O-])cc1Br)c1ccccc1)c1ccccc1 (configuration not stated),/,?,/,/,.,.
COc1ccc(C2CC(=O)N(C)c3ccccc3S2)cc1OC (configuration not stated),/,.,/,/,.,.
CC(=O)N1CCN(c2nc(-c3ccco3)c3c(c2C#N)CC(C)(C)SC3)CC1,.,?,.,?,.,.
COc1ccc(C(=O)c2cc([N+](=O)[O-])ccc2N2CCOCC2)cc1,-84,.,/,.,.,.
COc1ccc(CN2CCN(CC(O)Cn3c4ccccc4c4ccccc43)CC2)cc1 (configuration not stated),-102,.,/,.,.,.
Cc1ccccc1-n1c(SCC(=O)N(C)C2CCS(=O)(=O)C2)nnc1-c1ccncc1 (configuration not stated),/,.,/,/,.,.
Cc1csc(NC(=O)CSc2nnc(-c3ccncc3)n2C)n1,.,.,?,.,.,.
Cn1cccc1C(=O)Nc1nc(-c2ccccn2)cs1,.,14.1µM,.,28.2µM,?,.
CCOC(=O)C(=O)Nc1sc(C(=O)N(CC)CC)c(C)c1C#N,/,.,/,/,.,.
SMILES,PNC inhibitor,ALDH1A1 inh,IMPase inh,HPGD inh,NPSR antagonist,IMPase Li cell
Cc1cc2nc(CCN(Cc3cccnc3)C(=S)Nc3ccc(F)cc3)[nH]c2cc1C,.,.,.,.,.,.
COc1ccc(CC(=O)Nc2ccc(C(=O)O)cc2NC(=O)Cc2ccc(OC)cc2)cc1,/,.,/,/,.,.
Cc1ccccc1-n1nc(C(=O)c2cccs2)cc(-c2nc3ccccc3[nH]2)c1=N,-100,.,.,.,.,.
C=CCOC(=O)C1=C(C)NC(SC)=C(C#N)C1c1ccc(OCC)cc1 (configuration not stated),.,20µM,.,/,.,/
O=C(CCc1ccccc1)NC(=S)Nc1ccc(S(=O)(=O)N2CCOCC2)cc1,?,?,/,.,.,.
Cc1ccc(NCN2C(=O)C(=O)c3ccccc32)nc1,?,0.14µM,.,.,.,.
COCCNC(=O)c1ccc2c(c1)ncn2-c1ccc(F)c(F)c1,.,.,.,2.5µM,.,.
C=CCn1c(N2CCCC2)nc2c1c(=O)[nH]c(=O)n2C,.,.,.,.,.,.
CCCCNc1nc2c(S(=O)(=O)c3ccccc3)nnn2c2ccccc12,/,?,/,/,?,8.9µM
CC(C)Cn1c(SCC(=O)N2CCN(S(=O)(=O)c3ccccc3)CC2)nc2ccccc21,.,12.6µM,.,.,.[7.67 µM],.
O=C(Nc1ccc(C(=O)N2CCOCC2)cc1)c1cccs1,.,.,.,14.1µM,.[7.67 µM],.
O=C(NCc1ccc2c(c1)OCO2)C1COc2ccccc2O1 (configuration not stated),.,.,.,4.47µM,.,.
CCCCc1ccc(NC(=O)CC(C)=O)cc1,-127,.,.,.,.,.
O=c1[nH]c2cc3c(cc2cc1CN(Cc1ccccc1)Cc1nnnn1Cc1ccco1)OCCO3,.,?,.,?,?,.
CCN=C1S/C(=C\c2ccc(Sc3ccc(Cl)cc3)o2)C(=O)N1CC,.,.,.,.,.,.
COCCOC(=O)C1=C(C)N(Cc2ccccc2)C(=O)NC1c1cccc(OC)c1OC (configuration not stated),.,.,.,.,.,.
CC(C)c1ccc(OCC(=O)N2CCCCCC2)c(Br)c1,/,.,/,/,.,.
CN1CCCC(CC2Oc3ccccc3Sc3ccccc32)C1 (configuration not stated),.,?,/,.,.,.
COc1ccccc1CC1(C)NC(=O)N(CC(=O)N2CCc3ccccc3C2)C1=O (configuration not stated),.,.,.,.,.,.
O=c1cc(C(F)(F)F)nc(-c2ccccc2)[nH]1,?,.,.,14µM,.,.
NC(=O)C1CCN(C(=O)CSc2nc3ccccc3o2)CC1,-127.9,.,.,.,.,.
Cc1cc(C)c2nncn2n1,/,/,/,/,.,/
Cn1c(=O)c2c(nc(CN3CCN(c4ccccc4F)CC3)n2CCN2CCOCC2)n(C)c1=O,-100,?,.,.,.,.
CN1\C(=C/C=C/C=C/C=[N+](C)C)C(C)(C)c2ccccc21,/,25.1µM,/,/,10µM,.
CC1CCN(c2nc3c(c(=O)n(C)c(=O)n3C)n2CCSc2nc3ccccc3o2)CC1,?,.,.,.,.,.
CSc1nc(N(C)NC(=O)c2ccccc2)c2ccccc2n1,?,?,.,.,.,.
COc1cc2c(C(=O)N3CCN(C4CCCCC4)CC3)cn(CC(C)C)c(=O)c2cc1OC,?,22.4µM,.,.,.,.
CCN(CC)S(=O)(=O)c1ccc(N2CCOCC2)c(NC(=O)c2ccccc2)c1,.,?,/,.,.,.
N#C/C(=C/c1ccc(N2CCOCC2)o1)c1ccc(Cl)cc1,?,13µM,.,?,?,.
